Screening results: PubChem BioAssay, National Center for Advancing Translational Sciences (NCATS)
Shiga inhibitor: inhibitors of Shiga toxin in Vero cells; 9.2% of 290,000 active; inhibition, % at 38.7 µM; Vero cells, Shiga toxin protein synthesis inhibition reporter; in the data active means inhibition mostly above about 28%, no sharp cut-off; inactive means mostly below about 43%
Cycloheximide cs: counter-screen hit for Shiga toxin inhibitors, cycloheximide. cell reporter, cycloheximide protein synthesis inhibition counterscreen. max response, %. 12% of 300,000 active; in the data active means max response mostly above about 13%, no sharp cut-off; inactive means mostly below about 14%; further: read at 38.3 µM for the half of the compounds with a filed dose
LmPK inhibitor: blocks Leishmania mexicana pyruvate kinase activity | Q27686 | purified LmPK, Kinase-Glo ATP luminescence, 1 h | Potency, µM (top dose mostly 57.5 µM), actives largely listed as inhibitors | 0.37% of 290,000 active | AID 1721
Target sequence (Q27686 whole entry, looked up): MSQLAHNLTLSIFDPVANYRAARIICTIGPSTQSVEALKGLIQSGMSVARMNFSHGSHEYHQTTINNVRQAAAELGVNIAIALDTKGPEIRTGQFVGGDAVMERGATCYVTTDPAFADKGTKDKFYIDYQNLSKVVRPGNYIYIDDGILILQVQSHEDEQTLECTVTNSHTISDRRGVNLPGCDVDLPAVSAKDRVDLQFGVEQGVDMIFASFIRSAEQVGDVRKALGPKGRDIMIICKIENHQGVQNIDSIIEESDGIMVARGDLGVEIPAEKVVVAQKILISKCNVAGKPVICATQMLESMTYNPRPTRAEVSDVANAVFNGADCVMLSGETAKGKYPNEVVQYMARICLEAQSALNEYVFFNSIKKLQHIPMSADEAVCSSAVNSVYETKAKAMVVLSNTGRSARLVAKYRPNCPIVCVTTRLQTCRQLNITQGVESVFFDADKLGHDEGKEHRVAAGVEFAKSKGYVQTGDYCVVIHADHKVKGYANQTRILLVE
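qHTS format; LmPK 0.1 nM; substrates PEP 0.5 mM and ADP 0.1 mM. One-hour room-temperature incubation, then coupled luciferase luminescence; 0.5 nM enzyme wells mark activation.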
Pf growth 96h: inhibits malaria parasite growth, 96 h; P. falciparum luciferase reporter growth, 96 h; AID 504834; 6.9% of 320,000 active; Potency, µM (highest dose often 28.7 µM), actives largely listed as inhibitors
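Delayed-death screen, second-generation endpoint: infected erythrocytes, 2% hematocrit, 0.05% parasitemia final; 96 hours at 37 C, 5% CO2; luciferase detection reagent; luminescence decrease equals reduced growth.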
Pf growth 48h: inhibits P. falciparum growth in the first generation, 48 h | Potency, µM (doses to about 28.7 µM), usual class: inhibitors | AID 504832 | 5.9% of 310,000 active | P. falciparum luciferase growth in erythrocytes, 48 h
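A one-generation exposure of luciferase-tagged malaria parasites in RPMI 1640/Albumax erythrocyte culture, 37 C and 5% CO2. Inhibition is inferred from decreased luminescence after adding detection reagent.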
A number is an active result; 0 = inactive; ? = inconclusive; - = not tested or not shown; + = active, no number. In the library only some 22% were active in any assay of this set; here they are far more common. Unless noted, the call rests on the fitted dose curve; in most records, active means well fitted inhibition curve with a large enough effect; inconclusive means small, poorly fitted or top-dose-only effect, or another doubt; inactive means no such curve, though single readings can be large or run the other way.

SMILES	Shiga inhibitor	Cycloheximide cs	LmPK inhibitor	Pf growth 96h	Pf growth 48h
COc1ccc(S(=O)(=O)N2CCOCC2)cc1NC(=O)CN1C(=O)NC2(CCCCC2C)C1=O (configuration not stated)	-	-	-	0	0
c1ccc(NCc2nc3ccccc3n2CCOc2ccccc2)cc1	+	15.7	0	?	0
COc1ccc(-c2csc(Nc3cccc(C)n3)n2)cc1C	79	56	0	0	0
CCN(CC)CCCCCCCCOC(=O)c1cc(OC)c(OC)c(OC)c1	-	-	-	10µM	9.3µM
CCCn1c(CCC(=O)O)ccc1-c1ccc(F)cc1	0	0	0	9.3µM	0
CCc1ccc(CN2CCC(C(=O)Nc3ccc(Oc4ccccc4)nc3)CC2)o1	0	0	0	0	?
COC(=O)Cn1ncc(N2C3CC(CC(C)(C)C3)C2C)c(Cl)c1=O (configuration not stated)	0	0	0	0	?
CCOC(=O)N1CCN(C(=O)COc2ccc3c(c2)C(=O)CC(C)(C)O3)CC1	0	0	0	0	?
Cc1ccc(-n2c(NN)nc3ccccc3c2=O)c(C)c1	0	0	0	9.28µM	?
Cc1ccc(N(CC(=O)NC2CCCC2)C(=O)c2ccc(C)s2)cc1	0	0	0	0	0
COc1cc(C(=O)OCCCN2CCCN(CCCOC(=O)c3cc(OC)c(OC)c(OC)c3)CC2)cc(OC)c1OC	-	-	-	0	9.5µM
CCn1c(=N)n(CC(=O)C(C)(C)C)c2ccccc21	0	0	0	9.3µM	-
C=C1c2ccccc2O[C@H](C(=O)OCC)[C@@H]1CC(C)(C)c1ccccc1	0	0	-	-	-
O=C(N/N=C/c1cn(-c2cccs2)nc1-c1ccccc1)c1ccc(O)cc1	+	45	0	0	0
Cc1cc(C)nc(NC2=NCCS2)n1	0	0	0	?	0
C/C(=N\OCc1ccc(C#N)cc1)c1ccccc1	70	42	0	0	0
COc1ccc(-c2cnn3cc(-c4cccc(Cl)c4)cnc23)cc1	0	0	0	0	0
COc1cccc(C2=NO[C@@H]3C(=O)N(c4ccc5c(c4)OCCO5)C(=O)[C@H]23)c1OC	109	66	0	0	0
Cn1c(SCC(=O)NNC(=O)c2ccccc2)nnc1C(F)(F)F	-	-	-	0	0
Nc1ccccc1Sc1nc2ccccc2[nH]1	59	23	0	?	?
CC1Cc2ccccc2N1Cc1cc(=O)c(OCC(=O)Nc2ccccc2)co1 (configuration not stated)	-	-	-	10.4µM	9.28µM
O=C(CCCOc1ccc(Cl)cc1Cl)N/N=C/c1cccc([N+](=O)[O-])c1	0	0	0	0	0
CC(C)(C)c1ccc(Cn2nc(CC(=O)O)c3ccccc3c2=O)cc1	0	0	0	0	0
O=C(Nc1ccnn1C1CCN(Cc2c[nH]c3ccccc23)CC1)c1ccccc1	0	0	0	0	?
CCCCC(=O)N/N=C(C)/C=C/c1ccccc1F	62.9	29.0	0	0	0
SMILES	Shiga inhibitor	Cycloheximide cs	LmPK inhibitor	Pf growth 96h	Pf growth 48h
COc1ccc(CCNC(=O)COc2coc(CN3c4ccccc4CC3C)cc2=O)cc1OC (configuration not stated)	-	-	-	?	9.28µM
CC(=O)c1sc(NC(=O)C2CCN(C(=O)c3ccccc3C)CC2)nc1-c1ccccc1	-	-	-	0	?
CN(C)c1ccc(/C=C/[N+](=O)[O-])cc1	0	0	0	0	0
Cc1ccc2cc(C(c3nnnn3C3CCCC3)N(Cc3ccccc3)Cc3ccco3)c(=O)[nH]c2c1 (configuration not stated)	0	0	0	?	-
CCOCC(=O)Nc1ccc2c(c1)OCCO2	67.8	42.4	0	0	0
O=C(/C=C/c1ccccc1)OCc1ccccc1	-	-	-	0	0
C=CCn1c(C)cc(-c2csc(NC(=O)C3=COCCO3)n2)c1C	-	-	-	?	5.2µM
Cc1ccc(S(=O)(=O)c2c(COC(=O)c3ccccc3Cl)c(-c3ccccc3)nn2C)cc1	0	0	0	6.57µM	-
